This is a sample that favours compounds with a hit; in the whole collection about 3.4% have one here.
MEKK2 WT-MEK5 = modulators of MEK5 binding to wildtype MEKK2, primary screen, biochemical, multiplex bead flow cytometry, Alexa488-MEK5 | Alexa488-MEK5 binding to MEKK2 WT; actives lie on both sides | 290,000 tested, 1.1% active | binding response (% of control), % at 10 µM; in the data active means binding response below about 67% or above about 130%
TMEM16A act = TMEM16A chloride channel activators or potentiators, primary screen, cell-based, HTS. AID 623877, 2012. 340,000 tested, 0.3% active. Anoctamin-1 (Mus musculus), Q8BHY3. HEK293 TMEM16A/YFP-H148Q/I152L, iodide quench fluorescence; active compounds read low. B-score at 10 µM;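 active means fluorescence-ratio B-score plate-corrected deviation score at least 3 library SD below zero, with starting fluorescence score within 5 deviations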;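 further: channel opened by trigger with iodide after compound preincubation; score built on the fluorescence ratio of max minus min over baseline; more negative score means more quench and so TMEM16A activation or potentiation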
MEKK2 mut-MEK5 = MEK5 binding signal on mutant MEKK2 PB1, primary screen, biochemical, multiplex bead flow cytometry, Alexa488-MEK5. Alexa488-MEK5 binding to MEKK2 mutant. percent response, % at 10 µM. 290,000 tested, 0.35% active; in the data active means percent response above about 24%, passing the limit was not always enough
NTR1 agonist = agonists of human NTR1, primary screen, imaging, U2OS cells, beta-arrestin-GFP, high content. Neurotensin receptor type 1 (Homo sapiens), P30989. NTR1-U2OS beta-arrestin-GFP spot imaging, agonist mode. activation, % at 20 µM. 330,000 tested, 0.17% active;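 active means activation at or above 40% of the spot to cytoplasm intensity ratio, with at least 20 cells analyzed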;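 further: 0% = DMSO without peptide and 100% = 100 nM NTR1 peptide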
Target sequence (P30989 whole entry, looked up): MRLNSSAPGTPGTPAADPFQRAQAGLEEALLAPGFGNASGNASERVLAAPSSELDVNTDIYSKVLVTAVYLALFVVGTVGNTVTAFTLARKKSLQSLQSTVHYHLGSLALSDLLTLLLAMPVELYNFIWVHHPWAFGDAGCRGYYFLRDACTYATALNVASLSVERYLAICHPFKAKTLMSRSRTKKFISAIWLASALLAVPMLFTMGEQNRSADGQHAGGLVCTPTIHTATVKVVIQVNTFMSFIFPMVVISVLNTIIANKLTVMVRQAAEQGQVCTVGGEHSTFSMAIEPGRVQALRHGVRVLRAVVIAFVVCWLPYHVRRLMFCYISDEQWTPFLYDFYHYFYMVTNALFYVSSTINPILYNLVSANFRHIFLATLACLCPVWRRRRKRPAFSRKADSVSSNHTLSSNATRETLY
TMEM16A inh = TMEM16A chloride channel inhibitors, primary screen, cell-based, HTS; 310,000 tested, 1.2% active; HEK293 TMEM16A/YFP iodide influx fluorescence, ionomycin; normalized B-score (activity score, 25-100; higher = stronger inhibition) at 10 µM; Anoctamin-1 (Mus musculus), Q8BHY3;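 active means ratio plate-corrected score three or more library SD toward inhibition, starting fluorescence score within five deviations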;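 further: score derived from kinetic fluorescence span divided by baseline fluorescence per well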
MEKK3 PB1 HTS = modulators of MEKK3-MEK5 PB1 binding, primary screen, biochemical, wildtype MEKK3, multiplex bead flow cytometry, Alexa488-MEK5 | bead-based flow cytometry, Alexa488-MEK5 binding to MEKK3; actives lie on both sides; 0 = blocked by unlabeled MEK5, 100 = vehicle | binding response (% of control), % at 10 µM | 290,000 tested, 1.4% active | AID 1529, 2009;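 active means binding response more than 3 SD above or below the average of its plate-row segment, actives on both sides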;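 further: Alexa488 bead fluorescence after subtracting the streptavidin-only scavenger bead signal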
MEKK2wt confirm = modulators of MEK5 binding to wildtype MEKK2, confirmation, biochemical, single concentration, multiplex bead flow cytometry. shares compounds with MEKK3 PB1 HTS. Alexa488-MEK5 binding to MEKK2 WT; actives lie on both sides. binding response (% of control), % at 10 µM. 5,900 tested, 2.4% active. AID 1892, 2009; in the data active means binding response below about 16% or above about 210%; inactive means in between
MEKK2mut-MEK5 = mutant MEKK2 PB1-MEK5 binding signal retest – biochemical, single concentration, multiplex bead flow cytometry, confirmation; 5,900 tested, 2% active; percent response, % at 10 µM; Alexa488-MEK5 binding to MEKK2 mutant; shares compounds with MEKK3 PB1 HTS; in the data active means percent response mostly above about 71%, no sharp cut-off; inactive means mostly below about 38%;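 further: higher means compound restores mutant binding toward wildtype level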
MEKK3 confirm = MEKK3 wild-type PB1 binding to MEK5, inhibitors, confirmation, biochemical, bead multiplex flow cytometry, single concentration, wildtype | shares compounds with MEKK3 PB1 HTS | Alexa488-MEK5 binding to MEKK3; active compounds read low | 5,900 tested, 1.8% active | binding response (% of control), % at 10 µM | AID 1894, 2009;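 active means binding response below 72% of control, or above a set upper limit, though filed actives all read lower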;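 further: 100% = DMSO only wells and 0% = binding blocked by excess unlabeled MEK5; lower values mean stronger disruption of MEK5 binding to MEKK3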
* = called active by the depositor; i = inactive; . = not tested or not shown; [ ] = remark or other dose.

SMILES	MEKK2 WT-MEK5	TMEM16A act	MEKK2 mut-MEK5	NTR1 agonist	TMEM16A inh	MEKK3 PB1 HTS	MEKK2wt confirm	MEKK2mut-MEK5	MEKK3 confirm
Cc1ccc(N2CC(C(=O)NCCc3ccc(S(N)(=O)=O)cc3)CC2=O)cc1 (centres undefined)	86	i	-14	0	i	77*[inhibitor]	105	2	103
Cc1ccc(C(=O)NCC(=O)NCCc2ccc(S(N)(=O)=O)cc2)s1	38*[inhibitor]	i	-31	0	i	34*[inhibitor]	100	5	101
CCOc1ccc2[nH]c3c(c2c1)CNCC3	158*	i	13	1	i	102	134	23	97
CC(OC(=O)c1cccc(S(=O)(=O)N2CCCC2)c1)C(=O)NC1CCCCC1C (centres undefined)	.	i	.	0	i	.	.	.	.
Cc1ccc(CC(=O)N2CCN(C(=O)c3ccco3)CC2)cc1	58	i	-14	-1	i	49*[inhibitor]	102	3	103
Cc1ccc(C(=O)N/N=C2/NC(=O)CC(C(=O)Nc3ccccc3)S2)cc1 (centres undefined)	97	i	8	0	i	99	.	.	.
N#CC1=C(N)OC2=C(C(=O)CCC2)[C@]12C(=O)N(CC(N)=O)c1ccccc12	-1.0*[inhibitor]	i	-21	-2	i	0.0*[inhibitor]	104	1	97
CCCn1c(C)cc(C(=O)COC(=O)c2ccc[nH]c2=O)c1C	106	i	0	0	i	130*	97	-2	102
CC1CCN(CCCNC(=O)c2ccc(N3CCCC3=O)cc2)CC1	101	i	2	-2	i	97	.	.	.
CCOc1ccc(NC(=O)CN(C)C(=O)c2cc(-c3ccncc3)nc3ccccc23)cc1OCC	.	i	.	3	i	.	.	.	.
CC1CC(C)CN(S(=O)(=O)N2CCCC(C(=O)NC3CCCCC3C)C2)C1 (centres undefined)	99	i	0	-1	i	99	.	.	.
CCCCN1C(=O)C(CC(=O)NCC)SC1=Nc1ccccc1 (centres undefined)	108	i	6	3	i	134*	95	4	95
c1ccc(-c2nc3ccccn3c2-c2ccccc2)cc1	.	i	.	2	i	.	.	.	.
COc1ccc([C@@H]2CC=C(C(=O)O)[C@H](c3ccccc3F)N2S(=O)(=O)c2ccc(C)cc2)cc1OC	.	i	.	1	i	.	.	.	.
O=C(Cn1cnc2ccccc2c1=O)Nc1nnc(SCc2ccc(Cl)cc2)s1	32*[inhibitor]	i	-12	-1	i	35*[inhibitor]	107	7	107
CN(C)CCC(c1ccccc1)c1ccccn1 (centres undefined)	81	i	2	6	i	63	.	.	.
Nn1cnc2c(c1=O)C1(CCCCC1)Cc1ccccc1-2	106	i	0	5	i	141*	99	1	104
Cc1cccc(N(CC(=O)NC2CCCC2)C(=O)CCC(=O)Nc2ccccn2)c1	99	i	1	-2	i	100	.	.	.
CCN(CC)CCC(c1ccc(N(C)C)cc1)c1c(OC)cc(OC)c2c(-c3ccccc3)cc(=O)oc12 (centres undefined)	178*	i	25*	24	i	111	144	22	103
CC(C)C(OC(=O)c1cc2sccc2n1C)C(=O)NCC1CCCO1 (centres undefined)	-2.0*[inhibitor]	i	-26	-1	i	1.0*[inhibitor]	97	-9	98
COc1cc2c3nnc(-c4ccccc4)c-3cn(Cc3ccc(F)cc3)c2cc1OC	166*	i	36	12	i	99	187	48	113
C/C(Cc1ccccc1)=N\NC(=O)CNC(=O)c1ccc(C(C)(C)C)cc1	89	i	-2	-1	i	86	.	.	.
COc1ccc2c(c1)CC/C(=C\C=C\c1ccccc1OC)C2=O	61	i	-3	-2	i	78	.	.	.
O=C1CN(C(=S)NC(=O)c2ccc(-c3ccccc3)cc2)CCN1	106	i	1	0	i	100	.	.	.
CN(CCOc1ccc(-c2ccn(S(=O)(=O)c3cccc4ccccc34)n2)cc1)c1ccccn1	2.0*[inhibitor]	i	-16	3	i	1.0*[inhibitor]	100	0	105
SMILES	MEKK2 WT-MEK5	TMEM16A act	MEKK2 mut-MEK5	NTR1 agonist	TMEM16A inh	MEKK3 PB1 HTS	MEKK2wt confirm	MEKK2mut-MEK5	MEKK3 confirm
Cc1ccc(Nc2nc(N)c([N+](=O)[O-])c(NCc3ccco3)n2)cc1	112	i	1	5	i	152*	90	-1	99
S=C(NCCN1CCOCC1)Nc1ccc(Nc2ccccc2)cc1	106	i	2	2	i	103	.	.	.
O=C(NCC1CCCO1)C(=O)N/N=C/c1ccc(OCc2ccccc2Cl)cc1 (centres undefined)	.	i	.	3	i	.	.	.	.
COc1ccc(N2CCN(C(=O)CN(Cc3ccccc3)S(C)(=O)=O)CC2)cc1	64	i	-22	-1	i	55*[inhibitor]	111	13	106
CCOc1ccc([C@@H]2CC=C(C(=O)O)[C@H](c3ccc(F)cc3)N2S(=O)(=O)c2ccc(C)cc2)cc1	.	i	.	31	i	.	.	.	.
Cc1ccc2cc(CN(CCN3CCOCC3)Cc3nnnn3Cc3ccco3)c(=O)[nH]c2c1C	2.0*[inhibitor]	i	-69	.	.	2.0*[inhibitor]	106	5	103
COc1cccc(NC(=S)NCc2ccc3c(c2)cc(C)n3C)c1	86	i	-14	.	.	84	.	.	.
COc1ccccc1CNC(=O)c1ccc(OCc2c(C)noc2C)c(OC)c1	1.0*[inhibitor]	i	-42	2	i	2.0*[inhibitor]	105	1	102
O=C(O)C(c1ccccc1)N1C(=O)/C(=C\c2ccc(-c3ccccc3Cl)o2)SC1=S (centres undefined)	90	i	-8	2	i	97	.	.	.
Cc1ccccc1NC(=O)OCc1cccnc1Sc1ccc(Cl)cc1	100	i	1	2	i	104	.	.	.

Assay outcomes as filed in PubChem.
